# Values joined by “and” are separate entries in the source; they are usually repeats but may differ in a detail not shown here. Equal entries are not always repeated. Screen size: about 16,000 compounds; about 2,600 (16%) were called active. About 20% were inconclusive and are not listed. Calls follow the shape of the dose curve; as a rule, active = well fitted curve in the direction sought with a large enough effect; inconclusive = small, poorly fitted or top-dose-only effect, or effect the other way; inactive = no such curve, though single readings can be large or run the other way. Only a sample is shown.
# Biological target: Cytochrome P450 2D6 (Homo sapiens) (UniProt P10635)
# Assay: Cytochrome panel assay with activity outcomes
# Conditions: recombinant CYP, pro-luciferin dealkylation, luminescence, p450-cyp2d6; series mostly up to 57.1 µM
# % is scaled to controls: 0 for no effect and ±100 for the full control effect.
# Cytochrome P450 2D6 (Homo sapiens), sequence (P10635 whole entry, looked up): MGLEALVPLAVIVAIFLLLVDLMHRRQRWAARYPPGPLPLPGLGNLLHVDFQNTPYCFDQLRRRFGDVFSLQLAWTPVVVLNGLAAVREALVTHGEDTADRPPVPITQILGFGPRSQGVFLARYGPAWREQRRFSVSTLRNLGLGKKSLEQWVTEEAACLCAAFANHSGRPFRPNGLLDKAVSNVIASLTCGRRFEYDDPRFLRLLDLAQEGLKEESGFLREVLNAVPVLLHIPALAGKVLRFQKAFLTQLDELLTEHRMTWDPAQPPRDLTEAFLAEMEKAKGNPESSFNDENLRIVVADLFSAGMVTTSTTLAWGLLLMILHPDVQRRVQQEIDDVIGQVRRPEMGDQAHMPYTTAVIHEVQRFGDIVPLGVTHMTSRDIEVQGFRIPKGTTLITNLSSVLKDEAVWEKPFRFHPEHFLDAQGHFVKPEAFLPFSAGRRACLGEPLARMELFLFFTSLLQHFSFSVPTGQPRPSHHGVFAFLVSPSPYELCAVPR
SMILES,AC50,"activity, negative = inhibition"
N#Cc1ccc(-c2ccc(F)cc2)nc1Sc1ccccc1,inactive,
CCCSc1nc(NCc2ccco2)c2c3c(sc2n1)COC(C)(C)C3,14.1 µM (active),
Cc1cc2ccccc2n1CCNC(=O)C1CCCC1,12.6 µM (active),
Cc1nn(Cc2ccccc2Cl)c(C)c1NC(=O)CCCn1nc(C)c([N+](=O)[O-])c1C,inactive,
COc1ccccc1CN(Cc1cc2cc(C)cc(C)c2[nH]c1=O)Cc1nnnn1CC1CCCO1 (stereo not given),inactive,
CC1CC(OCC(O)CN2CCN(Cc3ccccc3)CC2)CC(C)(C)C1 (stereo not given),inactive,
O=C(c1ccncc1)N1CCC2(CC1)CN(c1ccc(-c3ccccc3)cc1)C2,inactive,
Cc1cc[n+](CC(=O)Nc2cc(C(F)(F)F)ccc2Cl)cc1,0.224 µM (active),
C[C@@H]1CCc2cc(F)cc3c(=O)c(C(=O)O)cn1c23,inactive,
N#CCCn1c(=O)c(-c2cccc(C#N)c2)nc2cnc(Oc3cccc(Cl)c3)nc21,inactive,
CC(C)NCCCOc1ccc(Cl)cc1Br,0.178 µM (active),
COc1ccc(OC)c(-c2cc(C(=O)O)c3cc4ccccc4cc3n2)c1,3.98 µM (active),
O=C(O)[C@H]1CCCN(CCC=C(c2ccccc2)c2ccccc2)C1,inactive,
CC(C)NC(=O)N1CC[C@@]2(CCCN(S(C)(=O)=O)C2)C1,inactive,
COCCn1c(=O)cnc2cnc(Oc3ccccc3)nc21,inactive,
O=C(CSc1nc2ccccc2s1)N1c2ccccc2Sc2ccc(C(F)(F)F)cc21,inactive,
Cc1cc(=O)c2ccccc2[nH]1,inactive,
c1ccc(Nc2ncncc2-c2ccc3c(c2)OCO3)cc1,12.6 µM (active),
COc1ccc2c(c1)C(=NN)c1cc(OC)ccc1-2,22.4 µM (active),
C[C@@]12CC[C@@H]3c4ccc(O)cc4CC[C@H]3[C@H]1CC[C@H]2O,inactive,
CC(C)C(=O)Nc1ccc(C(=O)NNC(=O)C(c2ccccc2)c2ccccc2)cc1,inactive,
CC(C)CC(=O)N1CCC(N2CCN(c3ccccc3)CC2)CC1,inactive,
CCOC(=O)c1[nH]c2cc3c(cc2c1NC(=O)CN1CCC2(CC1)OCCO2)OCO3,inactive,
Cc1ccn2cc(CSc3ccccc3N)nc2c1,1.26 µM (active),
Cc1c(NC(=S)/C=C2\N(C)c3ccccc3C2(C)C)c(=O)n(-c2ccccc2)n1C,inactive,

SMILES,AC50,"activity, negative = inhibition"
CCOc1ccc(C(=O)Nc2ccc(NC(=O)c3ccco3)c(Cl)c2)cc1Br,inactive,
Nc1nc(-c2cc(-c3cccc4ccccc34)nc(N)n2)cc(-c2cccc3ccccc23)n1,,-0.19% [at 11.4 µM] (inactive)
O=C(NC(Cc1ccccc1)C(=O)O)/C(=C\c1ccco1)NC(=O)c1ccc(Br)cc1 (stereo not given),inactive,
CC(=O)N1CC2(CC2)CC1c1ccccc1 (stereo not given),inactive,
COc1ccc(S(=O)(=O)N2CCc3ccccc3C2)cc1OC,inactive,
Cc1ccc(C(=O)CN(C(=O)c2ccc(Cl)cc2)N2C(=O)c3ccccc3C2=O)cc1,inactive,
Cc1ccc(-n2c(N)c(C(=O)NCc3ccco3)sc2=S)cc1,inactive,
CCNC(=O)COC(=O)c1cc(-c2ccc(OC)cc2)nc2ccccc12,inactive,
CC(C)(C)NC[C@H](O)COc1cccc2[nH]c(=O)[nH]c12,inactive,
Cc1ccc(C(=O)/C=C2\NCC(C)NC2=O)cc1 (stereo not given),inactive,
CN(C)/C=N/c1ncc(C(=O)c2ccc3ccccc3c2)s1,inactive,
COc1ccc(C(=O)NN)cc1COc1ccc(Br)cc1,12.6 µM (active),
Clc1ccc(Cn2c(CN3CCCC3)nc3ccccc32)cc1,1.26 µM (active) and 794 nM (active),
Cc1ccc(-c2c(C#N)c(N)n(-c3ccccc3)c(=O)c2C#N)cc1,inactive,
N[C@@](CC(=O)O)(Cc1ccccc1)C(=O)O,,7.77% [at 11.4 µM] (inactive)
COC(=O)N1CCC2(CCN(Cc3nccs3)CC2)CC1,inactive,
COC(=O)C1(Cc2ccccc2)C=C2C(=C(C(C)C)C(=O)C2C)CN1 (stereo not given),12.6 µM (active),
O=C(O)/C=C\c1ccc(Cn2ccnc2)cc1,inactive,
Cc1ccc2nc(-c3ccc(NC(=O)Cc4cccs4)cc3)[nH]c2c1,inactive,
c1ccc(-c2nc3ccccn3c2NCc2ccc3c(c2)OCO3)cc1,3.98 µM (active),
CO/N=C(\C(=O)N[C@@H]1C(=O)N2C(C(=O)[O-])=C(C[N+]3(C)CCCC3)CS[C@@H]12)c1csc(N)n1,inactive,
CCCCc1c2ccccc2nc2[nH]c3ccccc3c12,inactive,
CN1C(=O)CC[C@@H]1c1cccnc1,inactive,
CC1CCN(CCOc2cc(Cl)ccc2Cl)CC1,0.447 µM (active),
COc1ccccc1C(=O)N/C(=C/c1ccc(Br)cc1)C(=O)NCC(=O)O,inactive,

SMILES,AC50,"activity, negative = inhibition"
CCC[C@H]1C[C@H](C(=O)N[C@H]([C@@H]2O[C@H](SC)[C@@H](O)[C@H](O)[C@@H]2O)[C@H](C)O)N(C)C1,inactive,
CCn1cc(C(=O)O)c(=O)c2cc(F)c(N3CCN[C@@H](C)C3)c(F)c21,inactive,
CC(C)CN1CC[C@@]2(CCCN(C(=O)c3csnn3)C2)C1,0.501 µM (active),
CCOC(=O)C1CCCN(C(=O)CCCOc2cc(=O)n(C)c3ccccc23)C1 (stereo not given),inactive,
C[C@H](N=C(NC#N)Nc1ccncc1)C(C)(C)C,inactive,
Cc1ccccc1C(=O)Nc1ccc(C(=O)NNC(=O)CCCOc2ccc(Cl)cc2Cl)cc1,inactive,
CCCCc1cc2ccccc2c(OCCN(C)C)n1,2 µM (active),
CN(C)c1ncc2nc(-c3ccccc3)c(=O)n(CCC#N)c2n1,1 µM (active),
O=C1c2ccccc2C(=O)N1C[C@]1(C(=O)O)NCCS1(=O)=O,,7.33% [at 11.4 µM] (inactive)
O=C(Oc1ccccc1)N1CCC[C@@]2(CCN(c3ccccn3)C2)C1,7.94 µM (active),
C[C@@]1(O)CCOC(=O)C1,inactive,
CCN(CC)CCNc1ccc(CO)c2sc3ccccc3c(=O)c12,5.01 µM (active),
COC(=O)COc1cccc(NC(=O)c2ccc(C)cc2)c1,inactive,
Cc1ccccc1-c1cc(NCc2cccnc2)ncn1,inactive,
COc1cc(OC)nc(NC(C)=O)n1,inactive,
CC(O)CN(CCC(N)=O)CCC(N)=O (stereo not given),inactive,
COc1ccc(COC(=O)N/N=C2/C[C@@H](O)[C@@H](O)[C@@H]3[C@@H]4C(=O)N([C@@H](C)c5ccccc5)C(=O)[C@H]4CC[C@H]23)cc1,,-3.9% [at 11.4 µM] (inactive)
COc1cc(Cl)c(CC(=O)c2c[nH]c3ccccc23)cc1OC,,-18% [at 11.4 µM] (inactive)
CC(C)c1ccc(-c2nnn(CCC(=O)O)n2)cc1,inactive,
CN(C)S(=O)(=O)Oc1ccc(Cl)cc1C(=O)Nc1cccc(C(F)(F)F)c1,inactive,
CCCC/C=C/C(NC(=O)c1ccccc1)c1ccccc1 (stereo not given),inactive,
COc1ccc(-c2nc3cnc(N(C)C)nc3n(C[C@H]3CCCO3)c2=O)cc1,inactive,
CC(C)COCC1CC2(CC(C)(c3csc(N)n3)OC2=O)C(=O)O1 (stereo not given),inactive,
CC(=O)c1c(N2CCC(C(N)=O)CC2)nc(=S)n(-c2ccccc2)c1C,inactive,
Oc1cc(O)cc(/C=C\c2ccc(O)c(O)c2)c1,inactive,

SMILES,AC50,"activity, negative = inhibition"
COc1ccc2[nH]cc(CCNc3ncnc4ccc(-c5ccoc5)cc34)c2c1,5.01 µM (active),
CC(C)(C)c1ccc(OCC(=O)N/N=C/c2cc(Br)ccc2OC(=O)c2ccco2)cc1,inactive,
O=c1[nH][nH]c(C(F)(F)F)c1C=Nc1cccc(Cl)c1,inactive,
COc1cccc2c1C(=O)c1c(O)c3c(c(O)c1C2=O)C[C@](O)(C(=O)CO)C[C@H]3O[C@@H]1C[C@H](N)[C@H](O)[C@H](C)O1,inactive,
O=C(CN1CCN(Cc2ccccc2)CC1)N1CCCc2c1c(=O)oc1ccc(O)cc21,12.6 µM (active),
CC[C@@H]1OC(=O)[C@H](C)[C@H](O[C@@H]2C[C@](C)(OC)[C@H](O)[C@H](C)O2)[C@H](C)[C@H](O[C@@H]2O[C@@H](C)C[C@@H](N(C)C)[C@@H]2O)[C@](C)(O)C[C@H](C)C(=O)[C@H](C)[C@H](O)[C@]1(C)O,inactive,
CC1(C)CCC(NC(=O)[C@H](N)CCC(=O)O)CC1,inactive,
Cc1ccc(Sc2ccc(NC(=O)c3ccc(S(C)(=O)=O)cc3Cl)cc2)cc1,inactive,
CC(=O)NCCNc1nc(-c2ccccc2C(F)(F)F)nc2ccccc12,3.98 µM (active),
Nc1nc(N)[n+]([O-])c(N)c1NCO,,-8.44% [at 11.4 µM] (inactive)
N[C@H](C(=O)O)c1ccc(C(=O)O)c(O)c1,inactive,
COCCCn1nnnc1SCC(=O)N1CCCC1,inactive,
COC(=O)c1ccccc1NC(=O)c1ccc(COc2ccc(C)c(C)c2)o1,inactive,
COC(=O)c1ccc(Oc2coc3cc(OCc4cnn(-c5ccccc5)c4)ccc3c2=O)cc1,inactive,
Cc1ccc(-c2cccc(OC(=O)c3ccccc3F)c2)cc1,inactive,
Cc1cccc(CN2CCN([C@@H](c3ccccc3)c3ccc(Cl)cc3)CC2)c1,3.16 µM (active),
CN(C)c1ccc(O)c2c1C[C@H]1C[C@H]3[C@@H](N(C)C)C(=O)C(C(N)=O)=C(O)[C@]3(O)C(=O)C1=C2O,,0.499% [at 25.6 µM] (inactive)
COc1ccc(NC(=O)N2CCCC3(CCN(C(=O)c4csnn4)CC3)C2)cc1,inactive,
C/C(CC(=O)NC1CCCC1)=N\NC(=O)Cc1cccs1,inactive,
COc1cc(OC)c(C2C(C(=O)O)c3ccccc3C(=O)N2C)cc1OC (stereo not given),inactive,
Cc1ccc(NC(=O)NNC(=O)Cn2nc(-c3ccccc3)c(-c3ccccc3)c(C#N)c2=O)cc1,inactive,
O=C(NNS(=O)(=O)c1cc(Cl)cc(Cl)c1)c1sccc1-n1cccc1,inactive,
CC(=O)Nc1ccc(C#Cc2ccc(NC(C)=O)cc2)cc1,inactive,
NC(=O)NC(=O)Nc1ccccc1Cl,inactive,
CS(=O)(=O)Nc1cccc(-c2ccc3ncnc(N4CCOCC4)c3c2)c1,inactive,

# Reference: PubChem BioAssay AID1851 (National Center for Advancing Translational Sciences (NCATS), 2009)
